Shown are actives, neighbours in structure and some others; about 4.1% of the full set was active somewhere.
Sm TGR block = blocks Schistosoma mansoni thioredoxin glutathione reductase; purified TGR, DTNB reduction, TNB absorbance 405 nm; Q962Y6; Potency, µM (titrated, usually from 114 µM), for inactives: at the highest dose activity change, negative = inhibition, hits mostly inhibitors; 360,000 tested, 3% active; also: nearly all actives have a fitted effect of over 60% in size
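First, TGR (20 nM dispensed) and NADPH were mixed with compound. Second, a 15 min room-temperature incubation followed. Third, further NADPH and then DTNB were added to start the reaction. Finally, TNB absorbance was monitored kinetically.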
AmpC no deterg = blocks E. coli AmpC beta-lactamase in detergent-free assay | Potency, µM (top dose mostly 57.1 µM), without a hit: at the top dose activity change, negative = inhibition, actives largely listed as inhibitors | AID 485341 | P00811 | AmpC nitrocefin hydrolysis, absorbance 480 nm, 0.0001% Triton | 330,000 tested, 0.52% active;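 also: plate controls were no compound for no effect and no enzyme for full effect; nearly all actives have a fitted effect of over 20% in size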
Target sequence (P00811 whole entry, looked up): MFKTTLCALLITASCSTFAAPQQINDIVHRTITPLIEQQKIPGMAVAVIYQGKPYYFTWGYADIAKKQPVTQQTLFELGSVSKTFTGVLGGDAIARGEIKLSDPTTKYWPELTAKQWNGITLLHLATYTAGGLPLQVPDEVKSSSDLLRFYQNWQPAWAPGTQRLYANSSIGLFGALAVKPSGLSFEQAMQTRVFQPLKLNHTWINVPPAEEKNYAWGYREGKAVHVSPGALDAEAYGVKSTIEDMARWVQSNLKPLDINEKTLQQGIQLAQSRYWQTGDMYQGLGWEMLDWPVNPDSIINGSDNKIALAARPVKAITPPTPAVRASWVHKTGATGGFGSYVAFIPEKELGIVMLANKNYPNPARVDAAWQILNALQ
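AmpC (5.3 nM in the dispensed reagent) in 20 mM phosphate pH 7.0 with 0.01% (detergent screen) or 0.0001% Triton X-100 was preincubated with compounds for 15 min at room temperature. Nitrocefin was then added from an 800 uM solution, and hydrolysis was followed at 480 nm.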
AMA1-RON2 inh = inhibitors of Plasmodium falciparum AMA1-RON2 interaction. AlphaScreen AMA1-biotinylated RON2 peptide binding. Potency, µM (titrated, usually from 58.2 µM), inactives show at the top dose activity change, negative = inhibition, usual class: inhibitors. 360,000 tested, 0.2% active. AID 720542;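 also: 0% = vehicle wells and -100% = peptide control; nearly all actives have a fitted effect of over 45% in size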
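AMA1 (3D7) with his tag at 25 nM final met compounds first, then biotinylated RON2 peptide at 25 nM; detection used donor plus acceptor beads, 10 µg/mL apiece, read by AlphaScreen after 30 min at room temperature.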
AmpC detergent = blocks E. coli AmpC beta-lactamase in detergent assay | P00811 | AmpC hydrolysis of nitrocefin, absorbance 480 nm, 0.01% Triton | Potency, µM (titrated, usually from 114 µM), for inactives: at the highest dose activity change, negative = inhibition, hits mostly inhibitors | 370,000 tested, 0.041% active;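 also: 0% = no-compound wells and -100% = no-enzyme wells; nearly all actives have a fitted effect of over 25% in size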
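20 mM phosphate pH 7.0 + 0.01% (detergent screen) or 0.0001% Triton X-100; 5.3 nM AmpC reagent; cpd preinc 15 min RT; nitrocefin (800 uM stock) to start; A480 q20 s × 4 min; Activity was normalised to no-enzyme and no-compound control wells.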
FMDV inh = blocks foot and mouth disease virus. 410,000 tested, 1.2% active. FMDV antiviral cell-based qHTS. Potency, µM (series often up to 57.9 µM), without a hit: at the highest dose activity change, negative = inhibition, usual class: inhibitors; calls by dose curve; tested in HEK293T cells; also: read-out not given here; nearly all actives have a fitted effect of over 45% in size
* hit, by the source's call; ? = inconclusive; . = no result given; [ ] = remark or other dose. Unless noted, calls follow the shape of the dose curve; as a rule, active = well fitted curve in the direction sought with a large enough effect; inconclusive = small, poorly fitted or top-dose-only effect, or another doubt; inactive = no such curve, though single readings can be large; an effect the other way counts as inactive or inconclusive. Unless noted, % is scaled to controls: 0 for no effect and ±100 for the full control effect; potency is read from the fitted curve at half-maximal effect.

SMILES | Sm TGR block | AmpC no deterg | AMA1-RON2 inh | AmpC detergent | FMDV inh
COc1ccc(N2C(=O)CC(Nc3cccc(C(C)=O)c3)C2=O)cc1OC (centres undefined) | 56µM* | 2% | -10% | 1% | 21%
Cc1ccc(NC(=O)C(=O)NCCc2sc(-c3ccc(Cl)cc3)nc2C)cc1C | -9% | . | . | -3% | 16%
O=S(=O)(c1ccccc1)c1ncc(C(F)(F)F)cc1O | -8% | -10% | -13% | 2% | -6%
CC(C)c1ccccc1OCC(=O)NCC(c1cccs1)N1CCOCC1 (centres undefined) | 2% | 108% | 2% | ? | 32µM*
COc1cc(NS(=O)(=O)c2ccc(NC(=S)NC(=O)c3ccc(F)c(F)c3)cc2)nc(OC)n1 | 22µM* | ? | 130% | -3% | 36%
COC(CN(C(=O)CCl)C(C(=O)NC1CCCCC1)c1ccc(Cl)cc1)OC (centres undefined) | 22µM* | -29% | 2% | -12% | ?
Cn1c(=O)[nH]c(=O)c2c1nc([N+](=O)[O-])n2Cc1ccccc1 | 1.8µM* | -4% | -8% | 7% | 7.9µM*
COc1ccc(-n2c(SCCC(C)C)nc3sc4c(c3c2=O)CC(C(C)C)OC4)cc1 (centres undefined) | 2% | . | . | -1% | -24%
CC(=O)OCC1OC(Oc2cc(OC(C)=O)c3c(=O)cc(-c4ccc(OC(C)=O)cc4)oc3c2)[C@@H](OC(C)=O)C(OC(C)=O)C1OC(C)=O (some centres undefined) | . | . | . | . | 4%
COc1ccc2c(c1)OC(C)CN(CCNC(=O)c1csc(-c3cccs3)n1)C2 (centres undefined) | . | . | . | . | -3%
CCOC(=O)C1CCN(C2CC(=O)N(c3ccc(OCC)cc3)C2=O)CC1 (centres undefined) | 50µM* | 13% | -12% | -6% | -11%
CCC1CN(C(=O)N2CCC(C(=O)NCCCc3ccccc3)CC2)c2cc(C)ccc2O1 (centres undefined) | -1% | . | . | 21% | ?
CCOC(=O)C1CCCN(C2CC(=O)N(c3ccc(N4C(=O)CC(N5CCCC(C(=O)OCC)C5)C4=O)cc3)C2=O)C1 (centres undefined) | 20µM* | -6%[2.29 µM] | -2% | 3% | 6%
Cc1ccc(C(=O)Nc2ccc(Oc3cccc(C(F)(F)F)c3)nc2)cc1 | 7% | -16% | -1% | 1% | ?
O=Nc1c(O)n(Cc2ccc(Cl)c(Cl)c2)c2ccccc12 | 11% | 2.5µM* | -21% | -7% | ?
O=C(CCc1nnc(Cc2ccc3c(c2)OCO3)o1)NC(c1ccccn1)C(F)(F)F (centres undefined) | 32µM* | 17% | 0% | 10% | 0%
Cc1ccc2nc3sc(C(=O)Nc4ccc(N5CCOCC5)cc4)c(N)c3cc2c1 | 3% | 0.35µM* | . | 1% | .
Cc1cccc(CS(=O)(=O)c2ncc(Cl)c(C(=O)Nc3nnc(C(C)C)s3)n2)c1 | 40µM* | 16% | 66% | -1% | 8.9µM*
COc1ccc(-c2noc(CN(C)Cc3ccccc3)n2)cc1 | 9% | -2% | 14% | 0% | 18%
COCCCN(C(=O)c1cc(-c2ccco2)nc2ccccc12)c1c(N)n(Cc2ccccc2)c(=O)[nH]c1=O | 16µM* | 45% | ? | -17% | -2%
O=C1CCCC(O)=C1C1C2=C(CCCC2=O)OC2=C1C(=O)CCC2 | -6%[57.1 µM] | -10% | -2% | 2% | -3%
Cc1c(N=NC2=C(O)CCCC2=O)c(=O)n(-c2ccccc2)n1C | 18µM* | -16% | 15% | 4% | -19%
O=C1CS/C(=N\N=C\c2ccco2)N1c1ccccc1 | 14µM* | -48% | 2% | 2% | -1%
COc1ccc(-c2noc(-c3ccc(N4CCN(c5ccc(OC)cc5)CC4)c([N+](=O)[O-])c3)n2)cc1 | -3% | . | . | -3% | -7%
CCc1ccc(NC(=O)Cn2c(=O)ccc3cc(S(=O)(=O)N4CCCC4)ccc32)cc1 | 17% | . | . | 2% | -17%
COc1ccc(NC(=O)CSc2nc3ccccc3n2CC(=O)Nc2cccc(C)c2C)cc1 | -2% | . | . | 3% | -20%
Cc1cc(C(=O)Nc2cccc(-c3nc(CNC(=O)c4sc(C)nc4C)c(C)o3)c2)c(C)o1 | . | . | . | . | -1%
CCN(CC)C(=O)c1cccc(-c2csc(C(C)(O)c3ccc(F)c(F)c3)n2)c1 (centres undefined) | . | . | 9% | . | 25µM*
Cc1ccccc1-n1nnnc1SCC(N)=O | 9% | -16% | -7% | ? | 0%

From PubChem BioAssay
